Measured potencies and affinities stand elsewhere. Calls of active or inactive are those of the source.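 The calls were made as follows: active = compounds lowering the cell viability signal, with fitted half-maximal dose at most ten times the top valid dose; inconclusive = flat partial drop of 30 to 70 percent, or poor fit; inactive = flat near zero, weak potency, or rising signal.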
Test: NIH-3T3 viability loss with fluconazole – cell-based, Alamar Blue, dry powder, set 3, cytotoxicity control for reversing antifungal drug resistance, dose response (AID 488933)
Details: NIH-3T3 viability with fluconazole, 48 h; series mostly up to 26 µM

Row | Compound | outcome
1 | COc1ccc(C(=O)N2CCN(c3ccccn3)CC2)cc1 | inactive
2 | O=C(c1ccc(Cl)cc1)N1CCN(c2ccc(C(F)(F)F)cn2)CC1 | inactive
3 | O=C(c1ccc(Cl)cc1)N1CCN(c2nc3ccccc3o2)CC1 | inactive
4 | CC(C)C(=O)N1CCN(c2ccccn2)CC1 | inactive
5 | COCCC(=O)N1CCN(c2ccccn2)CC1 | inactive
6 | O=C(c1cccc(Cl)c1)N1CCN(c2ccccn2)CC1 | inactive
7 | Cn1ccnc1N1CCN(C(=O)c2ccc(Cl)cc2)CC1 | inactive
8 | Cc1ccnc(N2CCN(C(=O)c3ccc(Cl)cc3)CC2)c1 | inactive
9 | N#Cc1cccnc1N1CCN(C(=O)c2ccc(Cl)cc2)CC1 | inactive
10 | O=C(c1ccc(Cl)cc1)N1CCN(c2nccs2)CC1 | inactive
11 | Cc1ccc(C(=O)N2CCN(c3ccccn3)CC2)cc1 | inactive
12 | Cc1cccc(N2CCN(C(=O)c3ccc(Cl)cc3)CC2)n1 | inactive
13 | COc1cccnc1N1CCN(C(=O)c2ccc(Cl)cc2)CC1 | inactive
14 | Cc1ccc(N2CCN(C(=O)c3ccc(Cl)cc3)CC2)nn1 | inactive
15 | CCCCC(=O)N1CCN(c2ccccn2)CC1 | inactive
16 | Cc1ccc(N2CCN(C(=O)c3ccc(Cl)cc3)CC2)nc1 | inactive
17 | O=C(c1ccc(Cl)cc1)N1CCN(c2ncccn2)CC1 | inactive
18 | CC(C)C(=O)N1CCN(c2ccnc3cc(Cl)ccc23)CC1 | inactive
19 | N#Cc1ccc(C(=O)N2CCN(c3ccccn3)CC2)cc1 | inactive
20 | O=C(c1ccc(Cl)cc1)N1CCN(c2nc3ccccc3s2)CC1 | inactive
21 | O=C(c1ccc(Cl)cc1)N1CCN(c2ncccc2C(F)(F)F)CC1 | inactive
22 | O=C(c1ccccc1Cl)N1CCN(c2ccccn2)CC1 | inactive
23 | O=C(c1ccc(Cl)cc1)N1CCN(c2cccc(C(F)(F)F)n2)CC1 | inactive
24 | O=C(c1ccc(Cl)cc1)N1CCN(c2cnccn2)CC1 | inactive
25 | O=C(C1CCCCC1)N1CCN(c2ccccn2)CC1 | inactive
26 | O=C(c1ccc(F)cc1)N1CCN(c2ccccn2)CC1 | inactive
27 | c1ccc(N2CCNCC2)nc1 | inactive
